Data taken from PubChem BioAssay (EPA / NIEHS).
Activity calls are given as the source filed them. Rule for the calls: active = hit-call score of the fitted dose curve at least 0.9, where 1 is the maximum; inactive = score below 0.9.

Experiment: BSK_SAg_SRB: Viability Assessment in the BioMAP Diversity Plus: SAg Assay (AID 2283096);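 note: cells read one day after compound addition; hits may be either gain or loss of signal compared with DMSO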
Conditions: primary human HUVEC with PBMC
Summary of the method: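 Compounds were added to a human vascular co-culture of umbilical vein endothelium and PBMC. After 24 h, parallel cultures were fixed with 10% TCA, stained with 0.1% sulforhodamine B and read at 560 nm. Gain or loss of signal was fitted relative to DMSO.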

Compound	outcome	AC50
On1ccccc1=S	inactive	
Cn1c(=O)c2c(ncn2C)n(C)c1=O	inactive	
CC(=O)c1ccc2c(c1)[C@H](NC(=O)c1ccc(F)cc1)[C@@H](O)C(C)(C)O2	inactive	
COCCOCCOCCOC	inactive	
O=c1[nH]c2ccc(S(=O)CCN3CCC(Cc4ccc(F)cc4)CC3)cc2o1 (centres undefined)	inactive	
CCCN(C1CCN(C(=O)C2CCNCC2)CC1)[C@@H]1CCc2ccc(OC)cc2C1	inactive	
C1=CCCC=CCCC=CCC1	inactive	
CC(C)CC(C)(O)C#CC(C)(O)CC(C)C (centres undefined)	inactive	
O=C1CCC(N2C(=O)c3ccccc3C2=O)C(=O)N1 (centres undefined)	inactive	
CC/C(=C\C(=N/O)C(N)=O)C(C)[N+](=O)[O-] (centres undefined)	inactive	
CC(O)CN(CCN(CC(C)O)CC(C)O)CC(C)O (centres undefined)	inactive	
C[C@](N)(Cc1ccc(O)c(O)c1)C(=O)O	inactive	
CCOC(=O)c1ccc(C2CCC(NC[C@H](O)COc3ccc(O)c(NS(C)(=O)=O)c3)CC2)cc1 (some centres undefined)		26.3 µM (active)
CC[C@H]1OC(=O)[C@H](C)[C@@H](O[C@H]2C[C@@](C)(OC)[C@@H](O)[C@H](C)O2)[C@H](C)[C@@H](O[C@@H]2O[C@H](C)C[C@H](N(C)C)[C@H]2O)[C@](C)(O)C[C@@H](C)C(=O)[C@H](C)[C@@H](O)[C@]1(C)O	inactive	
CCn1nc(Cc2ccccc2)cc1C1CCN(C[C@H]2C[C@H](N(C)[C@@H](C(=O)O)C(C)C)C[C@@H]2c2cccc(F)c2)CC1	inactive	
O=P(OC(CCl)CCl)(OC(CCl)CCl)OC(CCl)CCl	inactive	
O=C(O)c1cc(N=Nc2ccc(S(=O)(=O)Nc3ccccn3)cc2)ccc1O	inactive	
Oc1ccc2c(c1)-c1ccccc1C2		20 µM (active)
CCCCCCCCCCCCc1ccccc1	inactive	
CCCC(=O)OCC	inactive	
CC[C@H](C)C(=O)O[C@H]1C[C@@H](C)C=C2C=C[C@H](C)[C@H](CC[C@@H]3C[C@@H](O)CC(=O)O3)[C@H]21		3.95 µM (active)
NC(=O)NO	inactive	
COCCOc1cc2cc(C(=O)NC3CCN(C(C)C)CC3)n(CC(=O)Nc3ccc(Cl)cn3)c2cn1	inactive	
COc1ccc(-n2nc(C(F)F)cc2-c2ccc(S(C)=O)cc2)cc1 (centres undefined)	inactive	
CC(C)(O)c1coc(S(=O)(=O)NC(=O)Nc2c3c(cc4c2CCC4)CCC3)c1	inactive	
CCNc1ccccc1	inactive	
CC(C)CCCCCCOC(=O)c1ccc(C(=O)OCCCCCCC(C)C)c(C(=O)OCCCCCCC(C)C)c1	inactive	
CCCCC(CC)COC(=O)CCCCCCCCC(=O)OCC(CC)CCCC (centres undefined)	inactive	
Cn1c(=O)cc(Oc2ccc(F)cc2F)c2cnc(NCC(C)(C)O)nc21	inactive	
